# The campaign covered roughly 2,100 compounds. About 940 (45%) were called active. Another 48% or so got no clear call; they are omitted. The call rests on the fitted dose curve; in most records, active means well fitted inhibition curve with a large enough effect; inconclusive means small, poorly fitted or top-dose-only effect; inactive means no such curve, though single readings can be large or run the other way. So high a share suggests a set chosen from earlier hits. Some of the results follow.
# Assay: Confirmatory qHTS for Inhibitors of ATXN expression; further: nearly all actives have a fitted effect of over 65% in size
# Details: ATXN2-luciferase reporter cells, luminescence, 24 h; series mostly up to 11.5 µM
# Method in brief: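 Cells carrying ATXN2-luciferase reporter exposed 24 h at 37 C to compound. Viability then read by CellTiter-Fluor (25 uM GF-AFC, 30 min), followed by SteadyGlo luminescence; medium-only wells set 100% inhibition.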
# Potency means the concentration at half of the fitted maximal effect.
row,Structure (SMILES),Potency
1,CC(=O)NC(c1ccc(C(C)C)cc1)c1ccc2cccnc2c1O (centres undefined),0.631 µM (active)
2,CCOc1ccc(CCNC(=O)c2ccc(OCc3c(C)noc3C)cc2)cc1OCC,inactive
3,CCn1c2ccccc2c2cc(NC(=O)COC(=O)C3CCC(=O)N3)ccc21 (centres undefined),11.2 µM (active)
4,CCCC/C(C)=N/NC(=O)c1cn(-c2ccccc2)nc1-c1ccccc1,inactive
5,COC(=O)c1ccc2c(c1)C(C)(C)C(/C=C/c1ccc(OC)c(OC)c1OC)=[N+]2C,3.55 µM (active)
6,Cn1cc(SCC(=O)Nc2nc3ccccc3s2)c2ccccc21,3.16 µM (active)
7,CCN(CC)CCNC1=NCCn2c1cc1cc(OC)ccc12,1.78 µM (active)
8,CCn1cc(C(=O)NCc2ccccc2)c(=O)c2cc(F)c(N3CCN(C(=O)c4ccco4)CC3)cc21,28.2 µM (active)
9,CCc1cc(-c2[nH]ncc2-c2ccc(OC)cc2)c(O)cc1O,3.98 µM (active)
10,c1ccc2c(c1)c1c(c3ccccc32)CN2CCCC2C1 (centres undefined),inactive
11,O=C(Nc1ccccc1C(=O)Nc1nnc(C(F)(F)F)s1)c1ccccc1Cl,3.55 µM (active)
12,Cc1cc(C)nc(N/N=C2/CCCC/C2=C\c2ccccc2)n1,2.82 µM (active)
13,O=S(=O)(c1ccc2nc(COc3ccc(Cl)cc3Cl)[nH]c2c1)N1CCOCC1,inactive
14,CCCCC(=O)OCC(=O)C1(O)Cc2c(O)c3c(c(O)c2C(OC2CC(NC(=O)C(F)(F)F)C(O)C(C)O2)C1)C(=O)c1c(OC)cccc1C3=O (centres undefined),2.51 µM (active)
15,CCC(=O)NC(c1ccco1)c1cc(Cl)c2cccnc2c1O (centres undefined),2.82 µM (active)
16,COc1cccc(/C=N/NC(=O)c2ccc(=O)n(C)c2)c1O,15.8 µM (active)
17,COC(=O)c1cn(NC(=O)c2cc([N+](=O)[O-])ccc2F)c(=O)c2ccccc12,2 µM (active)
18,O=c1[nH]c(CN2CCN(c3ncccn3)CC2)nc2c(Br)cc(Br)cc12,2.82 µM (active)
19,CCOc1cc(/C=N/Nc2cc(C)nc(-n3nc(C)cc3C)n2)ccc1O,0.708 µM (active)
20,CCN(CC)c1nc(-c2ccccn2)nc(-c2ccccc2)c1C#N,7.08 µM (active)

row,Structure (SMILES),Potency
1,Cc1[nH]n(-c2ccccc2)c(=O)c1/C=N/NC(=O)c1ccccc1F,4.47 µM (active)
2,O=C(CSc1n[nH]c(-c2ccccn2)n1)Nc1ccc(Cl)cc1,1.26 µM (active)
3,CCCCCc1ccc(OCCC[n+]2ccccc2)c(CCCCC)c1,14.1 µM (active)
4,O=C(c1ccoc1)N1CCN(c2cc(-c3ccco3)nc3cc(-c4ccccc4)nn23)CC1,25.1 µM (active)
5,O=C(Nc1ccc(F)cc1)Nc1cc(OCC(F)(F)F)cc(OCC(F)(F)F)c1,3.55 µM (active)
6,COc1ccc(O)c(/C=N/NC(=O)c2ccc(OCc3cccc(Br)c3)cc2)c1,0.891 µM (active)
7,C=CCn1c(CNc2ccc(C)cc2)nnc1SCC(=O)N/N=C/c1ccc(O)cc1O,10 µM (active)
8,COc1ccccc1-c1ccc2c(c1)C(C)(Cc1cccc(F)c1)C(=O)N2 (centres undefined),28.2 µM (active)
9,N#Cc1c(NCCN)nc(-c2ccco2)c2c1CCCC2,25.1 µM (active)
10,COc1cccc(CN(C)C(=O)CNC(=O)c2ccc(-c3ccccc3)cc2)c1OC,14.1 µM (active)
11,CCn1c(COc2ccccc2C)nnc1SCC(=O)N1CCN(c2ccccc2)CC1,14.1 µM (active)
12,Cc1ccc(S(=O)(=O)Nc2cc(Cl)c(O)c3ncccc23)cc1,3.55 µM (active)
13,O=C(CN1C(=O)c2ccccc2S1(=O)=O)c1ccc(O)c(O)c1,inactive
14,O=C(CSc1ccc2ccccc2c1)Nc1nc2ccccc2[nH]1,2.82 µM (active)
15,CC(=O)c1cccc(NC(=O)C2Cc3c(-c4cccc(C(C)=O)c4)ccnc3O2)c1 (centres undefined),inactive
16,CC(=O)c1sc(C(C)(C)C)cc1NC(=O)/C=C/C(=O)O,17.8 µM (active)
17,Cc1cccc(OCC(=O)NCC(=O)N/N=C/c2cc(Br)cc(Br)c2O)c1,8.91 µM (active)
18,CC(C)(C)NCC(=Cc1ccccc1)C(=O)c1ccccc1,1.41 µM (active)
19,COc1cc(C(=O)OC(C)C(=O)N2CCc3ccccc3C2)ccc1OCC(=O)N1CCOCC1 (centres undefined),inactive
20,CCN(c1ccccc1)S(=O)(=O)c1ccc(C(=O)N(CCCN(C)C)c2nc3c(C)cccc3s2)cc1,25.1 µM (active)

row,Structure (SMILES),Potency
1,Cc1ccc(C(NC(=O)C2CCN(Cc3ccc(Cl)c(Cl)c3)CC2)c2ccccn2)cc1 (centres undefined),28.2 µM (active)
2,CCCCC(=O)NC(c1ccc(Cl)cc1Cl)c1ccc2cccnc2c1O (centres undefined),0.708 µM (active)
3,C/C(=N\NC(=O)c1cccc2ccccc12)c1ccccn1,0.708 µM (active)
4,Cc1[nH]c(=O)c(C(=O)/C=C/c2ccccc2)c2c1CCCC2,7.94 µM (active)
5,NNC(=O)c1sc2cc(C(F)(F)F)cnc2c1-c1cccs1,28.2 µM (active)
6,Cn1cccc1/C=N/N1CCN(Cc2ccccc2Cl)CC1,inactive
7,Cc1cc(C)c2nc(N3CCCC(C(=O)N4CCN(c5ncccn5)CC4)C3)sc2c1 (centres undefined),3.16 µM (active)
8,COc1cccc(CN(C)C(=O)c2ccc(OCC(=O)Nc3cccc(C(F)(F)F)c3)c(OC)c2)c1,15.8 µM (active)
9,Cc1ccccc1C(=O)N1CCN(c2ccc(NC(=O)c3ccco3)cc2Cl)CC1,17.8 µM (active)
10,O=C(N/N=C/c1cc(Br)cc(Br)c1O)c1ccncc1,2.82 µM (active)
11,CC(OC(=O)c1cc(Br)ccc1O)C(=O)Nc1ccc(S(=O)(=O)N2CCCC2)cc1 (centres undefined),28.2 µM (active)
12,CCN1CC2=C(OC(N)=C(C#N)C2c2cccs2)/C(=C\c2cccs2)C1 (centres undefined),inactive
13,CCN(CC)CCn1c2ccccc2c2cnc(N)c(C#N)c21,1.58 µM (active)
14,Clc1ccc2c(NCc3ccccc3)ccnc2c1,15.8 µM (active)
15,Cc1cc(C)c2nc(N(CCCN(C)C)C(=O)c3ccc4c(c3)OCCO4)sc2c1,28.2 µM (active)
16,CCOc1ccc(-n2c(-c3ccccc3)c[n+]3c2CCCCC3)cc1,8.91 µM (active)
17,O=C(O)CSc1cc(NS(=O)(=O)c2cccc([N+](=O)[O-])c2)c2ccccc2c1O,3.16 µM (active)
18,Cc1sc(NC(=O)c2cc(-c3ccc(Cl)cc3)nc3ccccc23)c(C(N)=O)c1C,7.08 µM (active)
19,Cc1ccc(Nc2c(-c3ccccn3)nc3cc(C)ccn23)cc1,3.55 µM (active)
